Measurements from PubChem BioAssay (Tox21).
Where “and” joins values, the source holds several entries; their conditions need not be identical. Identical values can stand only once. Inconclusive results are not listed. Calls of active or inactive are those of the source. Unless noted, calls come from the whole dose curve; as a rule, active = well fitted curve in the direction sought with a large enough effect in the repeat runs; inconclusive = weak or mixed curves; inactive = no such curve, though single readings can be large; an effect the other way counts as inactive or inconclusive.

Key:
[1] = molecular target: Acetylcholinesterase (Homo sapiens) (UniProt P22303); assay: Acetylcholinesterase (AChE) small molecule antagonists: enzyme-based qHTS assay (AID 1347397; calls by dose curve; note: nearly all actives have a fitted effect of over 55% in size); settings: Potency: AChE enzyme activity inhibition; outcome: AChE enzyme activity inhibition
In short: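 First, recombinant human AChE (50 mU/mL as dispensed) received test compound or DMSO. Second, plates stood 30 min at room temperature. Third, DTNB and acetylthiocholine were added, followed by 10 min at room temperature and colorimetric detection.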

[2] = molecular target: Acetylcholinesterase (Homo sapiens) (UniProt P22303); assay: Acetylcholinesterase (AChE) small molecule antagonists: fluorescence cell-based qHTS assay (AID 1347398; calls by dose curve; note: nearly all actives have a fitted effect of over 50% in size); settings: Potency: AChE activity; outcome: AChE activity
In short: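 Homogeneous quantitative HTS format. SH-SY5Y cells seeded at 2,000 per well settle overnight at 37 C. Compound pretreatment runs 30 min (37 C, 5% CO2); substrate/probe mix then reacts 40 min at RT before reading 490/520 nm.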

[3] = molecular target: Cytochrome P450 2D6 (Homo sapiens) (UniProt P10635); assay: Cytochrome P450 Family 2 Subfamily D Member 6 (CYP2D6) small molecule antagonists: luciferase reporter qHTS assay (AID 1671196); note: nearly all actives have a fitted effect of over 50% in size; note: potency is the fitted concentration of half-maximal effect; for activity change, negative = inhibition: series mostly up to about 120 µM
In short: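 Chemicals tested for interference with CYP2D6 activity; proluciferin substrate, NADPH regeneration, 1 h at room temperature, luminescent detection.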

[4] = molecular target: Cytochrome P450 2C19 (Homo sapiens) (UniProt P33261); assay: Cytochrome P450 Family 2 Subfamily C Member 19 (CYP2C19) small molecule antagonists: luciferase reporter qHTS assay (AID 1671197); note: nearly all actives have a fitted effect of over 65% in size; note: potency is the fitted concentration of half-maximal effect; for activity change, negative = inhibition: series mostly up to about 120 µM
In short: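 First, compounds are pinned into enzyme-substrate mix and held 10 min at room temperature. Second, NADPH regeneration solution is added and plates incubate 1 h at 37C. Third, detection reagent is added and luminescence read after 20 min.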

[5] = molecular target: Voltage-gated inwardly rectifying potassium channel KCNH2 (Homo sapiens) (UniProt Q12809); assay: Human Ether-a-go-go-Related Gene (hERG) channel small molecule antagonists: fluorescence cell-based qHTS assay (AID 1671200); note: nearly all actives have a fitted effect of over 50% in size; note: potency is the fitted concentration of half-maximal effect;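 for activity change, negative = inhibition: hERG-expressing U2OS cells given a thallium stimulus after FluxOR II dye loading; series mostly up to about 77 µM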
In short: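 hERG-U2OS cells plated overnight at 37 C, loaded with FluxOR II dye 1 h at RT in dark; after 10 min, thallium stimulus added. Fluorescence (480/540 nm) read kinetically for 2 min at 1 s intervals.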

[6] = molecular target: Acetylcholinesterase (Homo sapiens) (UniProt P22303); assay: Acetylcholinesterase (AChE) small molecule antagonists: enzyme-based qHTS assay with human liver microsomes (AID 1347399; calls by dose curve; note: nearly all actives have a fitted effect of over 60% in size); settings: Potency: qHTS inhibition; outcome: qHTS inhibition
In short: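 Recombinant human AChE (50 mU/mL in the enzyme mix) and human liver microsomes (0.25 mg/mL final) were preincubated with compound and NADPH (0.25 mg/mL final) for 30 min at 37 C. Acetylthiocholine/DTNB was then added; thiocholine was read colorimetrically after 10 min at room temperature.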

[7] = molecular target: Cytochrome P450 2C9 (Homo sapiens) (UniProt P11712); assay: Cytochrome P450 Family 2 Subfamily C Member 9 (CYP2C9) small molecule antagonists: luciferase reporter qHTS assay (AID 1671198); note: nearly all actives have a fitted effect of over 50% in size; note: potency is the fitted concentration of half-maximal effect; for activity change, negative = inhibition: series mostly up to about 120 µM
In short: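 Enzyme-substrate mix preincubated with compound 10 min at room temperature; reaction started with NADPH regeneration solution, 1 h 37C. Luminescent luciferin product read after 20 min detection reagent.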

[8] = molecular target: Cytochrome P450 1A2 (Homo sapiens) (UniProt P05177); assay: Cytochrome P450 Family 1 Subfamily A Member 2 (CYP1A2) small molecule antagonists: luciferase reporter qHTS assay (AID 1671199); note: nearly all actives have a fitted effect of over 50% in size; note: potency is the fitted concentration of half-maximal effect; for activity change, negative = inhibition: series mostly up to about 120 µM
In short: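 Read-out is luminescence from luciferin detection reagent (20 min) proportional to CYP1A2 activity; compounds in DMSO preincubated 10 min with enzyme and proluciferin substrate, then NADPH regeneration solution, 1 h, room temperature.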

[9] = molecular target: Cytochrome P450 3A4 (Homo sapiens) (UniProt P08684); assay: Cytochrome P450 Family 3 Subfamily A Member 4 (CYP3A4) small molecule antagonists: luciferase reporter qHTS assay (AID 1671201); note: nearly all actives have a fitted effect of over 50% in size; note: potency is the fitted concentration of half-maximal effect; for activity change, negative = inhibition: series mostly up to about 120 µM
In short: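 P450-Glo CYP3A4 luminescent assay: compounds preincubated 10 min at room temperature with enzyme and proluciferin substrate, NADPH regeneration added, 1 h room-temperature reaction, stopped with luciferin detection reagent; luminescence read after 20 min. Ketoconazole positive control.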
% is set by controls: 0 for no effect and ±100 for the full control effect.

Acetylcholinesterase (Homo sapiens), sequence (P22303 whole entry, looked up): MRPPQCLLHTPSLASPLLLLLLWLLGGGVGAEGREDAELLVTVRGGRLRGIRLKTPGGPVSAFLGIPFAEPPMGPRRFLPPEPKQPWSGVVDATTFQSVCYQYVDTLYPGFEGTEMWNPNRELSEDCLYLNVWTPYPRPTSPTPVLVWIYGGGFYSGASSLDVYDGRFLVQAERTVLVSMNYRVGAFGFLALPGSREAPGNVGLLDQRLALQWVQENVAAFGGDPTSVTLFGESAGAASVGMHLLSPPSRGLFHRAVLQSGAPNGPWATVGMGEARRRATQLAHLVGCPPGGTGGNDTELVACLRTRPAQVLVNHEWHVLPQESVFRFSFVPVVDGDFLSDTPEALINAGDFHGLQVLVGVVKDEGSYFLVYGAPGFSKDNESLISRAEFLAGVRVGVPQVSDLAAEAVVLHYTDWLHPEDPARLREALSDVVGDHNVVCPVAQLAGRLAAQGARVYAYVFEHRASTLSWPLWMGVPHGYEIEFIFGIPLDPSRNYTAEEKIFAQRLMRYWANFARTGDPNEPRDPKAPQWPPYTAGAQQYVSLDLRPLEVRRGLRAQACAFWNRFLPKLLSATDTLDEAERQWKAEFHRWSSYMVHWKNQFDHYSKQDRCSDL
Cytochrome P450 1A2 (Homo sapiens), sequence (P05177 whole entry, looked up): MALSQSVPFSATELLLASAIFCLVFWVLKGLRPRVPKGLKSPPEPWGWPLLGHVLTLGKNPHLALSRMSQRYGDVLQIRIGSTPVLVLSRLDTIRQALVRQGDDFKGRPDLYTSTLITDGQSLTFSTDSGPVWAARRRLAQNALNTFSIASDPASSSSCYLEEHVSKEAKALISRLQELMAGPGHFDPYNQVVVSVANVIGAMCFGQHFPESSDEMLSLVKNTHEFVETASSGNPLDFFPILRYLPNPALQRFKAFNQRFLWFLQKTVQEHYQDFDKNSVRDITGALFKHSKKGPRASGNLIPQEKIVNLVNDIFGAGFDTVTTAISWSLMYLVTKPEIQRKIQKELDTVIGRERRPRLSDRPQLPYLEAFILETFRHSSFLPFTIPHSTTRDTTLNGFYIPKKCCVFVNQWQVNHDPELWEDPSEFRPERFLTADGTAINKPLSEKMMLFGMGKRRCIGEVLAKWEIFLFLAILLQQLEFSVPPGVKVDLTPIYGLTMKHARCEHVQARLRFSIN
Cytochrome P450 3A4 (Homo sapiens), sequence (P08684 whole entry, looked up): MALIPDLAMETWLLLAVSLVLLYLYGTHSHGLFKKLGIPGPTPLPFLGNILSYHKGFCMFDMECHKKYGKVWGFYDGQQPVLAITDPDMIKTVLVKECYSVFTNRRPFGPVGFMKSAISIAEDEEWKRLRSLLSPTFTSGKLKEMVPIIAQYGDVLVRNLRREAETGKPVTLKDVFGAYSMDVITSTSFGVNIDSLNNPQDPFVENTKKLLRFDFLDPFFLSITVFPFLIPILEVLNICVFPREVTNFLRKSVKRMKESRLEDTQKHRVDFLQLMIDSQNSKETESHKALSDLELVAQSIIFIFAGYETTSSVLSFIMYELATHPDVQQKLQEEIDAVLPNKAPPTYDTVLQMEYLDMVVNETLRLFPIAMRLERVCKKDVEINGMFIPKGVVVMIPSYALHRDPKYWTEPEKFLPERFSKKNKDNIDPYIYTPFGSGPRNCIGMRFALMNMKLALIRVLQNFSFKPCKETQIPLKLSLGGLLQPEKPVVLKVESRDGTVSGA
Voltage-gated inwardly rectifying potassium channel KCNH2 (Homo sapiens), sequence (Q12809 whole entry, looked up): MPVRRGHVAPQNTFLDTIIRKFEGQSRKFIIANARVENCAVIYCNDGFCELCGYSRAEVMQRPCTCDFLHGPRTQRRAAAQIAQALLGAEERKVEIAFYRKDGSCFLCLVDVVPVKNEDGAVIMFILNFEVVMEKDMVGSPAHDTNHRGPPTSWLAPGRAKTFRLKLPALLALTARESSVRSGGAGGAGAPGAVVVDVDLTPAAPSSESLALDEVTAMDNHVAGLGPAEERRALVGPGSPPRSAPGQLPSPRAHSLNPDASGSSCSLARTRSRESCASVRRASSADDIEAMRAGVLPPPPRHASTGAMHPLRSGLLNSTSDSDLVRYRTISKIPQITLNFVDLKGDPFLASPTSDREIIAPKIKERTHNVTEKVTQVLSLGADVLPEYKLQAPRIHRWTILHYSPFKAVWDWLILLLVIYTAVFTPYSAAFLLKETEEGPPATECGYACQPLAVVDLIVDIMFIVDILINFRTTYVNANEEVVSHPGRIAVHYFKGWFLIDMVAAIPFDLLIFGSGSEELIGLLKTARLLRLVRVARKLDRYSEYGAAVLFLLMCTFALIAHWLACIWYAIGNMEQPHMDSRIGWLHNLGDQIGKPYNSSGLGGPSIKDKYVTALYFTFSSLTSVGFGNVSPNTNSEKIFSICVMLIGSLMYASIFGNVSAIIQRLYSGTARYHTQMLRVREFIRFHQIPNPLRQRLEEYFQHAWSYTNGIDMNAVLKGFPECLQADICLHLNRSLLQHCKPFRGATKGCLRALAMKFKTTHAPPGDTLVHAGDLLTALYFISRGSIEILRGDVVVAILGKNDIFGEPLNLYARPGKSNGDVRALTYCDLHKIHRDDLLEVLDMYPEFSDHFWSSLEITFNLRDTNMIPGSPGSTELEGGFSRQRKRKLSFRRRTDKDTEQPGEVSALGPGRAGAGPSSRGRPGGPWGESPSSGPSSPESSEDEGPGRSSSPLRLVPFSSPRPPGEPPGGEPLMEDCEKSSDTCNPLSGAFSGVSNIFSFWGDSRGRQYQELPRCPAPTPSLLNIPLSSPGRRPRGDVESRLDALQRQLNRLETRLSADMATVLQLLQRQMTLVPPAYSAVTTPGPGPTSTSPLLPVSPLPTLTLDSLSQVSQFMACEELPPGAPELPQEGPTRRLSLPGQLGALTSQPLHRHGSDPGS
Cytochrome P450 2C19 (Homo sapiens), sequence (P33261 whole entry, looked up): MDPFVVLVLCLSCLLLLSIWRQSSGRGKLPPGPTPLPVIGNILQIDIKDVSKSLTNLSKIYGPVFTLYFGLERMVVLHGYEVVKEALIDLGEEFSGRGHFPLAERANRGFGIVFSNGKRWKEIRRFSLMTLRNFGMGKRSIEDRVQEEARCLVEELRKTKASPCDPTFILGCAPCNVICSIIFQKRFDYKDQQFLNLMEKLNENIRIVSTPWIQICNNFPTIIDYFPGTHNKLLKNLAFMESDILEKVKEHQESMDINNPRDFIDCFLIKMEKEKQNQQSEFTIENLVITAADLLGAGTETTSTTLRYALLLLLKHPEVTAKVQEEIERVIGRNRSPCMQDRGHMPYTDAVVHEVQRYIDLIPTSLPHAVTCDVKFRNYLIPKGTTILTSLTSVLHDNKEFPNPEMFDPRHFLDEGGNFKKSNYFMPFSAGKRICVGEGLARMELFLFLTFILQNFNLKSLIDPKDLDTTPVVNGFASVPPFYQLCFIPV
Cytochrome P450 2C9 (Homo sapiens), sequence (P11712 whole entry, looked up): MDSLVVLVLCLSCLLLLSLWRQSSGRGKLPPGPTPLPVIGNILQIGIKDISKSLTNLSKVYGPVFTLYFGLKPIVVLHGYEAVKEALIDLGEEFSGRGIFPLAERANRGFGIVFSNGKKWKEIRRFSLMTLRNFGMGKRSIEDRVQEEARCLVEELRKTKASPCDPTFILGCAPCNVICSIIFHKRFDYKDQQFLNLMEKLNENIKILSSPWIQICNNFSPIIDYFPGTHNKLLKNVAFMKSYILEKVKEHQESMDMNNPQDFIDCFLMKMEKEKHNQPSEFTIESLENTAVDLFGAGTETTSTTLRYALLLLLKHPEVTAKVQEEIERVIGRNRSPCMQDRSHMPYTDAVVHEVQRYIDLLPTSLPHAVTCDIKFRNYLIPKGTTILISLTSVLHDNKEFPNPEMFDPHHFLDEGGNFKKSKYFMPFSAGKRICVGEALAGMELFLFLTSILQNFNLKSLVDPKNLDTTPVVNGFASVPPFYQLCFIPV
Cytochrome P450 2D6 (Homo sapiens), sequence (P10635 whole entry, looked up): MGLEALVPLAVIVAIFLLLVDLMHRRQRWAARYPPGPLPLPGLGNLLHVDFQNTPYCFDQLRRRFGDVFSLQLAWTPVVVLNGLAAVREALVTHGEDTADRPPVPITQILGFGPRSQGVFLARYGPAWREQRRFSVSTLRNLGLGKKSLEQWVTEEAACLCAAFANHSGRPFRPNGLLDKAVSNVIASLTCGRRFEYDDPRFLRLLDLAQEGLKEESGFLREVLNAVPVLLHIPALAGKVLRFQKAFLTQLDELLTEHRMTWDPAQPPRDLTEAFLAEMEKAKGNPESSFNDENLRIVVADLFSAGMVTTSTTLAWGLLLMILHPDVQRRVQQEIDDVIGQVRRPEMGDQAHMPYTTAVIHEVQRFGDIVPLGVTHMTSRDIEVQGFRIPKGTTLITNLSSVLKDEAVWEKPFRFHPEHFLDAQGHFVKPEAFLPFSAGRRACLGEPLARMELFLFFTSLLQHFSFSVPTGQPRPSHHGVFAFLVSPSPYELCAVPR

OCCSSCCO
inactive: Potency [1] | Potency [2] | Potency [3] | Potency [5]
active: Potency [4] 56.4 µM

COc1cc(CC#N)cc(OC)c1OC
active: Potency [8] 24.5 µM
inactive: Potency [1] | Potency [2] | Potency [6] | Potency [7] | Potency [5] | Potency [9]

O=C(NC(=O)c1cc(F)c(F)cc1Cl)Nc1cc(F)ccc1N1CCC(C(=O)O)CC1
inactive: Potency [1] | Potency [2] | Potency [3] | Potency [4] | Potency [8] | Potency [5] | Potency [9]

CCC1(CCC(C)C)C(=O)NC(=O)NC1=O
inactive: Potency [1] | Potency [2] | Potency [6] | Potency [5]

CCCSP(=S)(OCC)Oc1ccc(SC)cc1 (stereo not given)
inactive: Potency [1] | Potency [2] | Potency [5]
active: Potency [3] 25.2 µM | Potency [4] 0.399 µM | Potency [7] 2.52 µM | Potency [8] 2 µM

COc1ccc2c(c1OC)C(=O)O[C@H]2[C@@H]1c2cc3c(cc2CCN1C)OCO3
inactive: Potency [1] | Potency [2] | Potency [6] | Potency [8]
active: Potency [4] 3.89 µM

CN(C)C(=O)Nc1cccc(OC(=O)NC(C)(C)C)c1
inactive: Potency [1] | Potency [2] | Potency [3] | Potency [4] | Potency [7] | Potency [5] | Potency [9]
active: Potency [8] 39.9 µM

CC(C)C1(C)N=C(c2ncccc2C(=O)O)NC1=O (stereo not given)
inactive: Potency [1] | Potency [2] | Potency [3] | Potency [4] | Potency [7] | Potency [8] | Potency [5] | Potency [9]

CCC[N+](CCC)(CCC)CCC
inactive: Potency [1] | Potency [2] | Potency [6] | Potency [7]

CON(C)C(=O)Nc1ccc(Cl)cc1
active: Potency [4] 39.9 µM | Potency [8] 7.1 µM
inactive: Potency [1] | Potency [2] | Potency [3] | Potency [5] | Potency [9]

Cc1ccccc1
inactive: Potency [1] | Potency [2] | Potency [3] | Potency [4] | Potency [7] | Potency [8] | Potency [5] | Potency [9]

CCCCCCCCn1sccc1=O
inactive: Potency [1] | Potency [2]
active: Potency [3] 11.3 µM | Potency [4] 10.1 µM and 23.5 µM | Potency [7] 10.1 µM and 9.37 µM | Potency [8] 28.3 µM and 23.5 µM | Potency [5] 21.9 µM | Potency [9] 28.3 µM and 37.3 µM

CCCCCCCCCCCCN=C(N)N
active: Potency [8] 2.2 µM
inactive: activity change, negative = inhibition [1] -1.29% [at 4.07 µM] | activity change, negative = inhibition [2] -10.7% [at 3.98 µM] | activity change, negative = inhibition [6] 1.01% [at 4.07 µM] | activity change, negative = inhibition [7] -14.6% [at 4.07 µM] | activity change, negative = inhibition [5] -4.13% [at 2.72 µM] | activity change, negative = inhibition [9] 2.59% [at 4.07 µM]

c1ccc2sc(SNC3CCCCC3)nc2c1
active: Potency [3] 19.8 µM and 35.6 µM | Potency [4] 31.4 µM and 22.4 µM | Potency [7] 31.4 µM and 17.8 µM | Potency [8] 55.8 µM and 35.6 µM
inactive: Potency [1] | Potency [2] | Potency [5]

CC(C)OC(=O)Cc1ccccc1
inactive: Potency [1] | Potency [2] | Potency [6] | Potency [7] | Potency [5] | Potency [9]
active: Potency [8] 35.9 µM

NP(N)(=O)NC(=O)c1ccc(F)cc1
inactive: Potency [1] | Potency [2] | Potency [6] | Potency [5] | Potency [9]

CCCCC(CC)CO[N+](=O)[O-] (stereo not given)
inactive: Potency [1] | Potency [2] | Potency [3] | Potency [4] | Potency [7] | Potency [8] | Potency [5] | Potency [9]

CCCBr
inactive: Potency [1] | Potency [2] | Potency [6] | Potency [4] | Potency [8] | Potency [5]

CCOP(=S)(OCC)SCSc1cc(Cl)ccc1Cl
inactive: Potency [1] | Potency [2] | Potency [3] | Potency [4] | Potency [8] | Potency [5] | Potency [9]

NNCCO
inactive: Potency [1] | Potency [2] | Potency [3] | Potency [4] | Potency [7] | Potency [8] | Potency [5]

C1CS1
inactive: Potency [1] | Potency [2] | Potency [3] | Potency [4] | Potency [7] | Potency [5] | Potency [9]
active: Potency [8] 64.9 µM

O=C=NC1CCCCC1
inactive: Potency [1] | Potency [2] | Potency [3] | Potency [7] | Potency [8] | Potency [5]

COc1cc(C[C@@H](C)N)c(OC)cc1Br
active: Potency [3] 11.6 µM | Potency [8] 36.5 µM
inactive: Potency [1] | Potency [2] | Potency [4] | Potency [7] | Potency [5]

NCCc1cc(O)c(O)cc1O
inactive: Potency [1] | Potency [2] | Potency [6] | Potency [8] | Potency [5] | Potency [9]
active: Potency [4] 9.77 µM
